TbREL1 inh – TbREL1 RNA ligase inhibitors, primary screen, biochemical, FRET fluorescence; RNA-editing ligase 1, mitochondrial (Trypanosoma brucei brucei), P86926; TbREL1 RNA ligation; inhibition, % at 9.66 µM; actives 0.49% (n = 89,000); AID 1117264, 2014;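 active = inhibition above the mean inhibition across all screened compounds plus 3 SD, cut at about 11% in these data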;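 note: 0% = plate median of test wells and 100% = NSC42067 control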
Target sequence (P86926 whole entry, looked up): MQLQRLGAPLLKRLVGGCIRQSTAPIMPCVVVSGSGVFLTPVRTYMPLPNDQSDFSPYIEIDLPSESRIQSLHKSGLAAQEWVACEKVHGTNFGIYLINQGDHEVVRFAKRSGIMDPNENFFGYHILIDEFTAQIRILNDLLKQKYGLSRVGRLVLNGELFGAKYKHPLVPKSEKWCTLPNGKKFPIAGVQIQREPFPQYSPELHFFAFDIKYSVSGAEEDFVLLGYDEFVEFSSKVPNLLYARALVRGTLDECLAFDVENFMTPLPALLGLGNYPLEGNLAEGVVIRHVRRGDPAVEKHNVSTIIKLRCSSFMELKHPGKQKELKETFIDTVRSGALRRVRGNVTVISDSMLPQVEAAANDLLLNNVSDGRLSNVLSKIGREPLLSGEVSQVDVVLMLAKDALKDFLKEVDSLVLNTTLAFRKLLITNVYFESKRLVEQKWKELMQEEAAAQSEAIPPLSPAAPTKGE
TbREL1 conf – TbREL1 RNA ligase inhibitors, confirmation, biochemical, FRET fluorescence, triplicate | shares compounds with TbREL1 inh | TbREL1 RNA ligation | inhibition, % at 9.66 µM | actives 37% (n = 390);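 active = mean inhibition across replicates above a set limit taken from the earlier primary screen, cut at about 11% in these data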;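 note: 0% = REL1 with substrate and DMSO and 100% = REL1 plus control inhibitor NSC42067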
* hit, by the source's call. This is one part of a sample in which hits are shown more often than they occur.

Results for O=C(Nc1ccc(F)cc1)OCc1cn(Cc2ccc(Cl)cc2)nn1 ?
TbREL1 inh: -1.8

How did CC(C)C(N)c1csc(NC(=O)Nc2ccccc2C(C)(C)C)n1 (centres undefined) do in these assays?
TbREL1 inh: 13.3*; TbREL1 conf: 8.6

What do the screens show for `CC(C)(C)c1ccc(C(=O)Nc2cc(Cl)c(F)cc2C(=O)O)cc1`?
TbREL1 inh: 12.9*; TbREL1 conf: 1.8

What do the screens show for `O=S(=O)(Nc1cccc(-c2cn3c(n2)SCC3)c1)c1ccccc1F`?
TbREL1 inh: -4.2

What do the screens show for `CCn1c2ccccc2c2cc(C=NNC(=O)c3cc(-c4ccc(OC)cc4)n[nH]3)ccc21`?
TbREL1 inh: 2.7

What do the screens show for `CCn1c(NC(=O)c2ccc(C)cc2)c2ccccc2nc1=O`?
TbREL1 inh: -4.1

Results for Cc1ccc(-c2cc(C(=O)NN=Cc3cccc4ccccc34)[nH]n2)cc1C ?
TbREL1 inh: 3.5

What do the screens show for `O=[N+]([O-])c1cccc2[nH]c(CNc3nc(N4CCOCC4)nc4c3ncn4-c3ccsc3)nc12`?
TbREL1 inh: -4.3

How did O=C(c1ccc(Cl)c(Cl)c1)N1CCN(c2ccnc3cc(Cl)ccc23)CC1 do in these assays?
TbREL1 inh: -5.6

Results for COc1ccc(-c2nnc(SCC(=O)Nc3ccc(S(=O)(=O)Nc4cc(C)nc(C)n4)cc3)n2-c2ccc(OC)cc2)cc1 ?
TbREL1 inh: 0.2

Results for COc1cccc(NC(=O)Nc2nc3ncccn3c2-c2ccc(C(F)(F)F)cc2)c1 ?
TbREL1 inh: -4.8

What do the screens show for `CCOC(=O)C(CC)n1cnc2c(nnn2-c2ccc(C)cc2)c1=O` (centres undefined)?
TbREL1 inh: 18.6*; TbREL1 conf: 1.8

Results for CC(C)(C)c1ccc(C(=O)Nc2cc(Cl)c(Cl)cc2C(=O)O)cc1 ?
TbREL1 inh: -1.7

What do the screens show for `CCCCN(C)C(=O)c1ccc2c(c1)NC(=O)C(C)(C)O2`?
TbREL1 inh: -2.3

Results for OC(COC(c1ccc(Cl)cc1)c1ccc(Cl)cc1)CN1CCCC1 (centres undefined) ?
TbREL1 inh: 4.8

How did CCCC[C@H]1C2CC(OC(=O)Nc3ccc(Br)cc3)C(C2)[C@H]2CCCCN21 (some centres undefined) do in these assays?
TbREL1 inh: 4.5

Results for COc1ccc(CC(N)c2csc(NC(=O)Nc3cccc(C(F)(F)F)c3)n2)cc1 (centres undefined) ?
TbREL1 inh: 4.6

Results for Cn1c(SCC(=O)Nc2ccccc2-c2ccccc2)nnc1-c1ccccc1 ?
TbREL1 inh: 0.9

How did COc1ccc(C2C(C(=O)Nc3cc(OC)ccc3OC)CCC(=O)N2c2ccc(OC)cc2)cc1 (centres undefined) do in these assays?
TbREL1 inh: -1.8

What do the screens show for `NC(Cc1ccc(C(F)(F)F)cc1)c1csc(Nc2nncc3ccccc23)n1` (centres undefined)?
TbREL1 inh: 9.8

What do the screens show for `O=c1cc(CN2CCc3ccccc32)nc2sccn12`?
TbREL1 inh: 15.4*; TbREL1 conf: 21.6*

How did C=CCn1c(COc2ccc(C)cc2)nnc1SCC(=O)Nc1cc(Cl)cc(Cl)c1 do in these assays?
TbREL1 inh: 4.2

How did COc1ccc(-n2c(COc3ccc(Cl)cc3)nnc2SCC(=O)c2ccc(-c3ccccc3)cc2)cc1 do in these assays?
TbREL1 inh: -3.2

Screens from PubChem BioAssay.
